Assay [1] in a line: qHTS assay to identify small molecule agonists of the vitamin D receptor (VDR) signaling pathway - cell viability counter screen (AID 743224). Further: series mostly up to about 63 µM; nearly all actives have a fitted effect of over 50% in size. The essentials: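 CellTiter-Glo viability readout on VDR-bla cells, measured after 16 h of compound treatment at 37C in the same wells.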
For orientation: qHTS replaces the single test concentration by a dilution series.

Assay [2] is described as follows: qHTS assay to identify small molecule antagonists of the vitamin D receptor (VDR) signaling pathway - cell viability counter screen (AID 743225). Further: nearly all actives have a fitted effect of over 50% in size. Summed up:
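Cytotoxicity counter screen read by CellTiter-Glo luminescence (30 min, room temperature) in the same wells as the VDR-bla antagonist readout. HEK 293T VDR-UAS-bla cells had 16 h at 37C with compound and 3 nM (final) 1-alpha,25-dihydroxyvitamin D3, then 2 h with FRET substrate.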

Assay [3] can be described thus: qHTS assay to identify small molecule agonists of the NFkB signaling pathway (AID 1159509; active means well fitted curve in the direction sought with a large enough effect in the signal ratio in the repeat runs, not every such curve was filed as active; the % refers to the signal ratio; further: series mostly up to about 61 µM). Summed up:
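Beta-lactamase reporter assay run in quantitative high-throughput format on an NF-kB-responsive ME-180 line, with 5 hr compound treatment and a FRET-based blue/green fluorescence readout.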

Assay [4] in a line: qHTS assay to identify small molecule agonists of the NFkB signaling pathway - cell viability counter screen (AID 1159515; calls by dose curve; further: series mostly up to about 61 µM; nearly all actives have a fitted effect of over 55% in size). Summed up: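 Tox21 library compounds were tested for cytotoxicity against NFkB-bla ME-180 cells during a 5 hr exposure at 37 C. CellTiter-Glo luminescence served as the viability read-out.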
The nature of assay [5]: qHTS assay to identify small molecule agonists of the endoplasmic reticulum stress response signaling pathway (AID 1159516; active means well fitted activation curve with a large enough effect in the signal ratio in the repeat runs, not every such curve was filed as active; the % refers to the signal ratio). Summed up: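 Fluorescence at 460 and 530 nm (405 nm excitation) reports beta-lactamase from an ER stress response element in HeLa cells treated 5 hr at 37 C.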
A short description of assay [6]: qHTS assay to identify small molecule agonists of the endoplasmic reticulum stress response signaling pathway - cell viability counter screen (AID 1159517; calls by dose curve; further: series mostly up to about 61 µM; nearly all actives have a fitted effect of over 50% in size). Summed up:
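Steps: seed 1,500 ESRE-bla HeLa cells per well; incubate overnight at 37 C, 5% CO2; add compounds in DMSO for 5 hr; run FRET substrate 2 hr RT; add CellTiter-Glo, wait 30 min, read luminescence.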

A short description of assay [7]: qHTS assay to identify small molecule antagonists of the retinoid-related orphan receptor gamma (ROR-gamma) signaling pathway - cell viability counter screen (AID 1159520). Further: nearly all actives have a fitted effect of over 50% in size. The essentials: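 Tet-on ROR gamma CHO cells were given compounds for 2 hr, then doxycycline hyclate at 1 uM final, and incubated 16 hr at 37 C. Viability was measured as ATP content by CellTiter-Glo luminescence.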

The target of assay [8] is Nuclear receptor ROR-gamma (Homo sapiens) (UniProt P51449). The experiment in a line: qHTS assay to identify small molecule antagonists of the retinoid-related orphan receptor gamma (ROR-gamma) signaling pathway (AID 1159521). The essentials: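 Antagonist read-out: drop in luminescence (ONE-Glo) from an RORE-LUC reporter in CHO cells with doxycycline-inducible ROR-gamma; 2 hr compound pretreatment, 1 uM doxycycline, 16 hr incubation at 37 C.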

Assay [9] can be described thus: qHTS assay to identify small molecule agonists of the AP-1 signaling pathway - cell viability counter screen (AID 1159525; calls by dose curve; further: nearly all actives have a fitted effect of over 55% in size). The essentials:
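Same-well cytotoxicity counter screen of the Tox21 10K library in ME-180 cells. The readout is ATP-dependent luminescence after 5 h compound treatment. Data are normalised to DMSO and tetra n-octyl ammonium bromide controls.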

Assay [10] can be described thus: qHTS assay to identify small molecule agonists of the AP-1 signaling pathway (AID 1159526; calls by dose curve).
Assay [11] has as its target Retinoic acid receptor RXR-alpha (Homo sapiens) (UniProt P19793). The experiment in a line: qHTS assay to identify small molecule agonists of the RXR signaling pathway (AID 1159527; calls by dose curve; further: nearly all actives have a fitted effect of over 35% in size). The essentials: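 Agonist-mode beta-lactamase reporter assay: HEK 293T RXR-alpha-UAS-bla cells treated 16 hr at 37 C with compounds, 9-cis retinoic acid as positive control. LiveBLAzer FRET substrate, 405 nm excitation, 460/530 nm emission.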

Assay [12] can be described thus: qHTS assay to identify small molecule agonists of the RXR signaling pathway - cell viability counter screen (AID 1159529). The essentials:
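CellTiter-Glo luminescence gave viability in the wells also read for beta-lactamase. Cells (RXR-alpha-UAS-bla HEK 293T, 2% charcoal-stripped FBS medium) had 5 hr plating, then 16 hr compound exposure at 37 C; tetraoctyl ammonium bromide served as positive control.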

Assay [13] is described as follows: qHTS assay to identify small molecule antagonists of the retinoid acid receptor (RAR) signaling pathway - cell viability counter screen (AID 1159551). Further: nearly all actives have a fitted effect of over 35% in size. Summed up: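 In this counter screen, the RARE-luciferase line C3RL4 was exposed for 6 h at 37 C and 5% CO2 to compounds with retinol at 1 uM final. Cellular ATP, read by luminescence, served as the viability measure.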

A short description of assay [14]: qHTS assay to identify small molecule antagonists of the retinoic acid receptor (RAR) signaling pathway (AID 1159552; further: nearly all actives have a fitted effect of over 50% in size). Summed up:
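Luminescent RARE reporter read-out in C3RL4 cells: 6 hr co-treatment at 37 C of test compounds with retinol at 1 uM final. Cells plated overnight beforehand; luciferase reagent incubated 30 min at room temperature before reading.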

A short description of assay [15]: qHTS assay to identify small molecule agonists of the retinoic acid receptor (RAR) signaling pathway (AID 1159553). Further: potency means the concentration at half of the fitted maximal effect. The essentials: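 In this cell-based screen, 1,000 C3RL4 cells per well were cultured overnight, dosed with test chemicals in DMSO for 6 hr, and assessed for RARE luciferase luminescence.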
A short description of assay [16]: qHTS assay to identify small molecule antagonists of the estrogen related receptor (ERR) signaling pathway - cell viability counter screen (AID 1224818). Further: series mostly up to about 46 µM. The essentials: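 Viability of ERR cells, CellTiter-Fluor fluorescence; 17.5 h compound exposure at 37 C, DMSO vehicle; 30 min reagent incubation at 37 C/5% CO2.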
Assay [17] in a line: qHTS assay to identify small molecule antagonists of the estrogen related receptor (ERR) signaling pathway (AID 1224819). Summed up: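 Seed ERR cells 2,000/well; rest 6 h at 37 C/5% CO2; pin compounds in DMSO; incubate 18 h at 37 C; add One-Glo; wait 30 min at room temperature; measure luminescence.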
Assay [18] in a line: qHTS assay to identify small molecule agonists of the estrogen related receptor (ERR) signaling pathway (AID 1224820). The essentials:
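Following a 6 h settling period, 2,000 ERR cells per well receive DMSO-dissolved compounds by pin tool and incubate 18 h at 37 C; agonist activity is scored from One-Glo luminescence read 30 min post-addition.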

Assay [19] relates to estrogen-related receptor alpha (ERRalpha) with PGC-1alpha coactivator, human. The experiment in a line: qHTS assay to identify small molecule antagonists of the estrogen related receptor signaling pathway with the pleiotropic PPARgamma coactivator (PGC) (AID 1224821; calls by dose curve). Summed up: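 Screening used NTP's PGC/ERR cells, dosed via pin tool with compound in DMSO alongside positive and negative controls. After 18 h at 37 C, One-Glo reagent sat 30 min at room temperature before luminescence detection.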

Assay [20] can be described thus: qHTS assay to identify small molecule antagonists of the estrogen related receptor signaling pathway with the pleiotropic PPARgamma coactivator (PGC) cell viability counter screen (AID 1224822; further: series mostly up to about 46 µM). The essentials: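 17.5 h compound treatment of PGC/ERR cells at 37 C; readout CellTiter-Fluor fluorescence; run alongside the PGC/ERR antagonist screen to flag cytotoxic compounds.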

Where “and” joins values, the source holds several entries; their conditions need not be identical. Equal values may be shown once. Results filed as inconclusive are left out. Calls of active or inactive are those of the source. Unless noted, the call rests on the fitted dose curve; in most records, active means well fitted curve in the direction sought with a large enough effect in the repeat runs; inconclusive means weak or mixed curves; inactive means no such curve, though single readings can be large; an effect the other way counts as inactive or inconclusive.

Chain of Retinoic acid receptor RXR-alpha (Homo sapiens) (P19793 whole entry, looked up): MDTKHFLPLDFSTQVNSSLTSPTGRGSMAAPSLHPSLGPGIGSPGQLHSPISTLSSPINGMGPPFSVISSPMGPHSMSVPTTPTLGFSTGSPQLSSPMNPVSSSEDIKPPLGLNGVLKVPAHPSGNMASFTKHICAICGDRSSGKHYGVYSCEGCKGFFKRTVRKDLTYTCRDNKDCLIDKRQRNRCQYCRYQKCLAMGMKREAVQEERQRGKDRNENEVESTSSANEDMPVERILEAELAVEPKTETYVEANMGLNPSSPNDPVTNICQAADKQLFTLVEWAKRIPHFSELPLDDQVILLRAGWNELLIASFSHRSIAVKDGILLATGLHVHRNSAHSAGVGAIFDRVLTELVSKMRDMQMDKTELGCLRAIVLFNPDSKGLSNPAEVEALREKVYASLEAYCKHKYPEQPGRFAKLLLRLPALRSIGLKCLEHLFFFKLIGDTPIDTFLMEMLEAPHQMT

For the compound `CC1(C)CC(N)CC(C)(CN)C1` (configuration not stated), the result in [1], in assay [2], in assay [3], in [4], in assay [5] and in assay [7] was inactive. In addition, the compound was classed as inactive in assay [9], in [12], in assay [13] and in assay [14]. Further, the Potency entry in assay [6], in [8], in [10], in assay [11] and in assay [15] was “inactive” throughout.
Take `CCCCCCCCCCO`: the compound was classed as inactive in assay [1], in [2], in assay [3], in assay [4], in [5] and in assay [7]. For the same compound, the compound was called inactive in assay [9], in assay [12], in assay [13] and in [14]. Further, the Potency entry in [6], in assay [8], in assay [10], in assay [11] and in assay [15] was “inactive” each time.
As to `CN(C)CCOC(=O)COc1ccc(Cl)cc1`, the call in assay [1], in [2], in assay [3], in [4], in assay [5] and in assay [7] was inactive. Also, the compound was classed as inactive in assay [9], in [12], in [13], in assay [14], in assay [16] and in [17]. Further, the call in [18], in assay [19] and in assay [20] was inactive. Moreover, the Potency entry in assay [6], in assay [8], in [10], in assay [11] and in assay [15] was “inactive” each time.
For the compound `O=S(=O)(O)c1ccccc1`, the call in assay [1], in [2], in [3], in assay [4], in assay [5] and in assay [7] was inactive. Moreover, the outcome in assay [9], in [12], in assay [13] and in [14] was inactive. Further, the Potency result in [6], in assay [8], in [10], in assay [11] and in [15] was “inactive” throughout.
As to `COc1ccc(CCC(C)=O)cc1`, the compound was called inactive in [1], in [2], in assay [3], in [4], in assay [5] and in [7]. The compound was classed as inactive in assay [9], in assay [12], in assay [13] and in [14]. Besides, the Potency entry in assay [6], in assay [8], in assay [10], in assay [11] and in assay [15] was “inactive” throughout.
`CCCCOC(=O)c1ccc(N)cc1`: the compound was classed as inactive in assay [1], in assay [2], in [3], in assay [4], in assay [5] and in [7]. Also, the outcome in assay [9], in assay [12] and in assay [13] was inactive. Moreover, the Potency result in assay [6], in [8], in assay [10] and in assay [11] was “inactive” each time. For the same compound, in assay [15], the Potency was 26.9 µM (active) and 21.1 µM (active).
With `CCOC(=O)c1ccc(N)cc1`, the call in assay [1], in assay [2], in assay [3], in assay [4], in assay [5] and in [7] was inactive. Besides, the outcome in [9], in assay [12], in assay [13] and in assay [14] was inactive. In addition, the Potency entry in [6], in assay [8], in assay [10] and in assay [11] was “inactive” each time.
Regarding `CCCCC(C=O)CC` (configuration not stated), the compound was called inactive in assay [1], in assay [2], in [3], in assay [4], in [5] and in assay [7]. Also, the result in [9], in assay [12], in assay [13] and in [14] was inactive. For the same compound, the Potency result in assay [6], in assay [8], in [10], in assay [11] and in [15] was “inactive” throughout.
Turning to `CC(CCO)CC(C)(C)C` (configuration not stated), the outcome in assay [1], in [2], in assay [3], in assay [4], in assay [5] and in assay [7] was inactive. The call in assay [9], in assay [12] and in assay [13] was inactive. Also, the Potency result in assay [6], in assay [8], in [10], in assay [11] and in assay [15] was “inactive” in each case.

The values above are taken from PubChem BioAssay (Tox21).
